Data from PubChem BioAssay (Tox21).
Results filed as inconclusive are left out. Activity calls are given as the source filed them. Unless noted, calls follow the shape of the full dose curve.

Columns and labels:
[1] = qHTS assay to identify small molecule agonists of the peroxisome proliferator-activated receptor delta (PPARd) signaling pathway - cell viability counter screen (AID 743211; active = well fitted curve in the direction sought with a large enough effect in the repeat runs; an effect the other way counts as inactive or inconclusive; also: nearly all actives have a fitted effect of over 55% in size)
How it was run: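 Viability of GeneBLAzer PPARd UAS-bla HEK293H cells was assessed after 17 h compound incubation at 37C, using CellTiter-Glo reagent added after the reporter read and luminescence recorded 30 min later.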

[2] = target: Peroxisome proliferator-activated receptor delta (Homo sapiens) (UniProt Q03181); assay: qHTS assay to identify small molecule agonists of the peroxisome proliferator-activated receptor delta (PPARd) signaling pathway (AID 743212);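 also: HEK293H cells with PPARd UAS beta-lactamase reporter GeneBLAzer system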
Sequence of Peroxisome proliferator-activated receptor delta (Homo sapiens) (Q03181 whole entry, looked up): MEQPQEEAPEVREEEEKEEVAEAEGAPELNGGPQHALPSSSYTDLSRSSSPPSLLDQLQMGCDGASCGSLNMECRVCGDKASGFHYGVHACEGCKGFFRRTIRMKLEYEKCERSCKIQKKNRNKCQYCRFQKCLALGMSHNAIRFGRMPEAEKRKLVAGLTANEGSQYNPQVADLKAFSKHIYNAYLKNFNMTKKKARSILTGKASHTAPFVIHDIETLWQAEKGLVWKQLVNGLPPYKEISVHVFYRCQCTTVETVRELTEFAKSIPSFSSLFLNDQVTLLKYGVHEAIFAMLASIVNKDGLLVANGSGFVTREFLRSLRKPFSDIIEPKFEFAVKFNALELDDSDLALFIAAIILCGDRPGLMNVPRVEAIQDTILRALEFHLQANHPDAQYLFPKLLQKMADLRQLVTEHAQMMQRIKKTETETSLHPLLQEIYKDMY
How it was run: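 Beta-lactamase reporter read by fluorescence (LiveBLAzer B/G FRET, 2 h, room temperature). Test agents, in DMSO, incubated at 37 C with PPARd-bla HEK293H cells.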

[3] = qHTS assay to identify small molecule antagonists of the peroxisome proliferator-activated receptor delta (PPARd) signaling pathway - cell viability counter screen (AID 743213; active = well fitted curve in the direction sought with a large enough effect in the repeat runs; an effect the other way counts as inactive or inconclusive; also: nearly all actives have a fitted effect of over 50% in size)
How it was run: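 Viability counter-screen, qHTS format: PPARd-bla HEK293H, L165041 300 nM final, 17 h compound exposure at 37 C, CellTiter-Glo luminescence after 30 min RT.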

[4] = target: Peroxisome proliferator-activated receptor delta (Homo sapiens) (UniProt Q03181); assay: qHTS assay to identify small molecule antagonists of the peroxisome proliferator-activated receptor delta (PPARd) signaling pathway (AID 743215; active = well fitted inhibition curve with a large enough effect in the signal ratio in the repeat runs, not every such curve was filed as active; the % refers to the signal ratio;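 also: cells stimulated with agonist L165041 at 300 nM final during compound exposure; series mostly up to about 62 µM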)
How it was run: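 Plated HEK293H PPARd-bla cells rested 5 h at 37 C and 5% CO2. Compound, then agonist L165041 at 300 nM final, was added; 17 h at 37 C followed. Substrate loading, 2 h room temperature, fluorescence measured.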

[5] = target: Bile acid receptor (Homo sapiens) (UniProt Q96RI1); assay: qHTS assay to identify small molecule antagonists of the farnesoid-X-receptor (FXR) signaling pathway (AID 743217; active = well fitted inhibition curve with a large enough effect in the signal ratio in the repeat runs, not every such curve was filed as active; the % refers to the signal ratio)
Sequence of Bile acid receptor (Homo sapiens) (Q96RI1 whole entry, looked up): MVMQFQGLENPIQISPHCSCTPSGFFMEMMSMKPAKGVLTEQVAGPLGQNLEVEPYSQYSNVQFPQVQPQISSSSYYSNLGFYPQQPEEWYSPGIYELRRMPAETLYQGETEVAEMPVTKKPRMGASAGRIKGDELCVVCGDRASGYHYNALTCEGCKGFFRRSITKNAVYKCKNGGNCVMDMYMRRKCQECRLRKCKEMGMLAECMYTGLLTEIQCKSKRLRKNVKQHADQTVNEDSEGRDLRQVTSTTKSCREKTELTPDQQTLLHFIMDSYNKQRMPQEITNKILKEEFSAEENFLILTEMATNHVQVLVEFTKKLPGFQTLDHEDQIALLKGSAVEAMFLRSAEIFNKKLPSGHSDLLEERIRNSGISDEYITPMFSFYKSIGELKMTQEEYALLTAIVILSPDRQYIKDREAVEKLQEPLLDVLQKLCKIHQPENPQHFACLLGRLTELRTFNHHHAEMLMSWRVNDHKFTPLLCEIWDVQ
How it was run: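 Screen of the Tox21 10K library in quantitative HTS format using FXR-UAS-bla HEK 293T reporter cells. Agonist chenodeoxycholic acid, 50 uM final, added with compounds; 16 h incubation at 37 °C; beta-lactamase FRET fluorescence measured.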

[6] = qHTS assay to identify small molecule agonists of the farnesoid-X-receptor (FXR) signaling pathway - cell viability counter screen (AID 743218; active = well fitted curve in the direction sought with a large enough effect in the repeat runs; an effect the other way counts as inactive or inconclusive; also: nearly all actives have a fitted effect of over 45% in size)
How it was run: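 Viability of FXR-bla HEK 293T cells is measured by ATP-based CellTiter-Glo luminescence following 16 h compound treatment at 37 C and a prior 2 h room-temperature beta-lactamase substrate step.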

[7] = target: Bile acid receptor (Homo sapiens) (UniProt Q96RI1); assay: qHTS assay to identify small molecule agonists of the farnesoid-X-receptor (FXR) signaling pathway (AID 743220; active = well fitted activation curve with a large enough effect in the signal ratio in the repeat runs, not every such curve was filed as active; the % refers to the signal ratio)
How it was run: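 FXR-UAS-bla HEK 293T cells carrying a UAS-driven beta-lactamase reporter were plated for 5 h at 37C/5% CO2, then exposed to DMSO-dissolved Tox21 10K compounds for 16 h at 37C. A LiveBLAzer B/G FRET substrate was loaded for 2 h at room temperature before fluorescence reading.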

[8] = qHTS assay to identify small molecule antagonists of the farnesoid-X-receptor (FXR) signaling pathway - cell viability counter screen (AID 743221; active = well fitted cell-killing curve with a large enough effect in the repeat runs, not every such curve was filed as active; also: nearly all actives have a fitted effect of over 50% in size)
How it was run: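 Quantitative HTS of the Tox21 10K library run in parallel with the beta-lactamase reporter read. HEK 293T cells carrying a UAS-driven bla reporter got compound and 50 uM CDCA (final) for 16 h; ATP-based luminescence followed.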

[9] = target: Vitamin D3 receptor (Homo sapiens) (UniProt P11473); assay: qHTS assay to identify small molecule agonists of the vitamin D receptor (VDR) signaling pathway (AID 743222)
Sequence of Vitamin D3 receptor (Homo sapiens) (P11473 whole entry, looked up): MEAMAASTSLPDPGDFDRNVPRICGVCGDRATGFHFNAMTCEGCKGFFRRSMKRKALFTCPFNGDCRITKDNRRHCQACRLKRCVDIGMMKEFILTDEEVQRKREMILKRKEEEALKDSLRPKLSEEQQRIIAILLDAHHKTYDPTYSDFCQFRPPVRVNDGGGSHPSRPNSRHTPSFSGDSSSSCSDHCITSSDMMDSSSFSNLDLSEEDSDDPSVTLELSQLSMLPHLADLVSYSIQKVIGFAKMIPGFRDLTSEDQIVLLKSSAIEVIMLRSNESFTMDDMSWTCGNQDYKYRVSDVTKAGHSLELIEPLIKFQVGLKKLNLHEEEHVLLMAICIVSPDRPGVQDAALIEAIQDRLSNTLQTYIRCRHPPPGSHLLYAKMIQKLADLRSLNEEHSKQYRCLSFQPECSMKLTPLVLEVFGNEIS
How it was run: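 Fluorescence from cleaved LiveBLAzer B/G FRET substrate served as readout. VDR-bla cells had been treated 16 h at 37C with test compounds in DMSO, following a 4 h settling period, and substrate was loaded for 2 h at RT.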

[10] = target: Vitamin D3 receptor (Homo sapiens) (UniProt P11473); assay: qHTS assay to identify small molecule antagonists of the vitamin D receptor (VDR) signaling pathway (AID 743223; active = well fitted inhibition curve with a large enough effect in the signal ratio in the repeat runs, not every such curve was filed as active; the % refers to the signal ratio)
How it was run: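 Fluorescence from LiveBLAzer B/G FRET substrate, read after 2 h at room temperature, reflects beta-lactamase reporter activity in VDR-bla cells treated 16 h at 37C with compounds and agonist 1alpha,25-dihydroxyvitamin D3 (3 nM final).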

[11] = qHTS assay to identify small molecule antagonists of the vitamin D receptor (VDR) signaling pathway - cell viability counter screen (AID 743225; active = well fitted curve in the direction sought with a large enough effect in the repeat runs; an effect the other way counts as inactive or inconclusive; also: nearly all actives have a fitted effect of over 50% in size)
How it was run: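 Cells (VDR-UAS-bla HEK 293T) are plated, rested 4 h at 37C, dosed with compound and 3 nM final 1-alpha,25-dihydroxy vitamin D3, and incubated 16 h. Viability is taken from CellTiter-Glo luminescence in the reporter wells.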

[12] = qHTS assay to identify small molecule agonists of the NFkB signaling pathway (AID 1159509; active = well fitted curve in the direction sought with a large enough effect in the signal ratio in the repeat runs, not every such curve was filed as active; the % refers to the signal ratio; also: series mostly up to about 61 µM)
How it was run: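 Beta-lactamase reporter assay run in quantitative high-throughput format on an NF-kB-responsive ME-180 line, with 5 hr compound treatment and a FRET-based blue/green fluorescence readout.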

[13] = qHTS assay to identify small molecule agonists of the NFkB signaling pathway - cell viability counter screen (AID 1159515); also: series mostly up to about 61 µM; nearly all actives have a fitted effect of over 55% in size
How it was run: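 Parallel cytotoxicity counter screen in ME-180 cells carrying an NFkB-response-element beta-lactamase reporter, 2,000 cells/well. Compound exposure lasted 5 hr at 37 C, 5% CO2. Cell viability was quantified by CellTiter-Glo luminescence.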

[14] = qHTS assay to identify small molecule agonists of the endoplasmic reticulum stress response signaling pathway (AID 1159516; active = well fitted activation curve with a large enough effect in the signal ratio in the repeat runs, not every such curve was filed as active; the % refers to the signal ratio)
How it was run: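 Using a HeLa line with an ESRE-driven beta-lactamase gene, agonist activity was measured by FRET substrate fluorescence (460 and 530 nm emission) after cells were treated with compounds for 5 hr at 37 C and 5% CO2.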

[15] = qHTS assay to identify small molecule agonists of the endoplasmic reticulum stress response signaling pathway - cell viability counter screen (AID 1159517);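 also: HeLa cells carrying an ER stress response element beta-lactamase reporter; series mostly up to about 61 µM; nearly all actives have a fitted effect of over 50% in size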
How it was run: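 Cytotoxicity of test compounds toward ESRE-bla HeLa cells was assessed after 5 hr exposure. The luminescent CellTiter-Glo signal was measured 30 min after reagent addition.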

[16] = qHTS assay to identify small molecule antagonists of the retinoid-related orphan receptor gamma (ROR-gamma) signaling pathway - cell viability counter screen (AID 1159520; active = well fitted curve in the direction sought with a large enough effect in the repeat runs; an effect the other way counts as inactive or inconclusive; also: nearly all actives have a fitted effect of over 50% in size)
How it was run: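 Tet-on ROR gamma CHO cells (1,000/well) were plated 4 hr, given compounds in DMSO for 2 hr at 37 C, then induced with 1 uM final doxycycline for 16 hr. Viability was read as ATP by CellTiter-Glo luminescence after 30 min.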

[17] = qHTS assay to identify small molecule agonists of the AP-1 signaling pathway - cell viability counter screen (AID 1159525); also: nearly all actives have a fitted effect of over 55% in size
How it was run: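 Each titration point was normalised to DMSO and tetra n-octyl ammonium bromide controls. The read was Cell Titer Glo luminescence after 30 min at RT, following 5 h compound exposure of ME-180 AP-1-bla cells at 37 °C.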

[18] = qHTS assay to identify small molecule agonists of the AP-1 signaling pathway (AID 1159526)
[19] = qHTS assay to identify small molecule agonists of the vitamin D receptor (VDR) signaling pathway - cell viability counter screen (AID 743224; active = well fitted curve in the direction sought with a large enough effect in the repeat runs; an effect the other way counts as inactive or inconclusive)
How it was run: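 Compounds were pin-transferred onto VDR-bla cells plated 4 h earlier; following 16 h incubation at 37C, cell viability was quantified by CellTiter-Glo luminescence after 30 min at room temperature.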

[20] = target: Nuclear receptor ROR-gamma (Homo sapiens) (UniProt P51449); assay: qHTS assay to identify small molecule antagonists of the retinoid-related orphan receptor gamma (ROR-gamma) signaling pathway (AID 1159521; active = well fitted curve in the direction sought with a large enough effect in the repeat runs; an effect the other way counts as inactive or inconclusive)
How it was run: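 RORγ antagonism is scored from reduced reporter luminescence in Tet-on CHO cells. Induction used 1 uM final doxycycline hyclate for 16 h at 37 C, following a 2 h compound exposure.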

Measured: Potency

CNC(=O)Oc1ccccc1C1OCCO1
not listed: [19] | [20]
inactive: all other assays above

CC1CCCCC1NC(=O)Nc1ccccc1 (configuration not stated)
not listed: [1] | [17]
inactive: all other assays above

C[C@]12CC[C@H]3[C@@H](CC=C4C[C@@H](O)CC[C@@]43C)[C@@H]1CC[C@@H]2O
not listed: [2] | [4] | [5] | [7] | [20]
inactive: all other assays above

CCOC(=O)/C=C(C)/C=C/C[C@@H](C)CCCC(C)C
not listed: [1] | [3] | [4] | [6] | [9] | [10] | [19] | [20]
inactive: all other assays above

O=C1OC(=O)C2C1C1(Cl)C(Cl)=C(Cl)C2(Cl)C1(Cl)Cl (configuration not stated)
not listed: [3] | [9] | [10] | [20]
inactive: all other assays above

Cc1ncsc1CCCl
not listed: [3] | [4] | [5] | [7] | [9] | [17]
inactive: all other assays above

O=C(O)c1cccc(Cl)c1
not listed: [3] | [6] | [20]
inactive: all other assays above

CCCSP(=O)(OCC)Oc1ccc(Br)cc1Cl (configuration not stated)
not listed: [3] | [5] | [6] | [17] | [19]
inactive: all other assays above

CC1(C(=O)Nc2ccc(O)c(Cl)c2Cl)CCCCC1
not listed: [1] | [5] | [8] | [10] | [11] | [17] | [18] | [19]
inactive: all other assays above

C1CCC(C2CCCCC2)CC1
not listed: [1] | [2] | [6] | [8] | [11] | [20]
inactive: all other assays above

CCN(CC)C(C)C(=O)c1ccccc1 (configuration not stated)
not listed: [1] | [3] | [5] | [7] | [9] | [10] | [20]
inactive: all other assays above

CNCC(=O)c1ccc(O)c(O)c1
inactive: [1] | [6] | [8] | [9] | [12] | [14] | [15] | [16] | [17] | [18]

CC(=O)Nc1cc([As](=O)(O)O)ccc1O
not listed: [3] | [10] | [11] | [13]
inactive: all other assays above

CCCCc1c(C)nc(NCC)[nH]c1=O
not listed: [5] | [7] | [10] | [17] | [20]
inactive: all other assays above

O=C(NCO)NCO
not listed: [1] | [4] | [5] | [7] | [10] | [11] | [13] | [17]
inactive: all other assays above

O=C1CN=C(c2ccccc2)c2cc([N+](=O)[O-])ccc2N1
not listed: [5] | [7] | [9] | [12] | [19]
inactive: all other assays above

OC(c1ccc(F)cc1)(c1cncnc1)c1ccccc1Cl (configuration not stated)
inactive: [2] | [4] | [8] | [19] | [12] | [14] | [15] | [16] | [17] | [18]

CCOC(=O)NC(=S)Nc1ccccc1NC(=S)NC(=O)OCC
not listed: [1] | [5] | [6] | [7] | [10] | [13]
inactive: all other assays above

CC(Cl)(Cl)[N+](=O)[O-]
not listed: [5] | [7] | [13] | [20]
inactive: all other assays above
